Active and inactive are the calls of the source. Rule for the calls: active = hit-call score of the fitted dose curve at least 0.9, where 1 is the maximum; inactive = score below 0.9.
test: CCTE_Padilla_ZF_Score.Blood_pooling: CCTE's 144 Hour Post-fertilization zebrafish Assay Score for Blood Pooling, Padilla Lab (AID 2284415)
Description: CCTE_Padilla_ZF_Phenotype_Score is a whole embryo, multiplexed assay using zebrafish ova exposed for 144 hours post fertilization on a 96-well plate.CCTE_Padilla_ZF_Score.Blood_pooling is one of one assay component(s) measured or calculated from the CCTE_Padilla_ZF_Phenotype_Score assay. It is designed to make measurements of zebrafish development as detected with brightfield microscopy of developing zebrafish embryos.Data from the assay component CCTE_Padilla_ZF_Score.Blood_pooling was analyzed into 1 assay endpoints. This assay endpoint, CCTE_Padilla_ZF_Score.Blood_pooling, was analyzed in the positive analysis fitting direction relative to DMSO as the negative control and baseline of activity. Using a type of viability reporter, gain-of-signal activity can be used to understand changes in developmentals as they relate to the whole embryo. To generalize the intended target to other relatable targets, this assay endpoint is annotated to the zebrafish development intended target family, where the subfamily is swim bladder morphogenesis.
Zebrafish husbandry: Wild type adult zebrafish (Danio rerio; undefined outbred stock obtained from Aquatic Research Organisms, Hampton, NH, 03842) were housed in an AAALAC-approved animal facility at 28C with a 14:10 h light: dark cycle (lights on at 08:30 h). Adult fish (2-3 females per male; density = 15-20 adults per tank) were kept in one of several 9-liter (L) flow-through colony tanks (Aquaneering Inc., San Diego, CA). All adults in a colony tank were placed in a 2 L (static) breeding tank (Aquatic Habitats, Apopka, FL) one hour prior to light onset. Typically, adults from two to three colony tanks were mated on the same day. Two hours after light onset the adults were returned to the colony tank. All embryos were gathered from each breeder tank, pooled, and placed in a 28C water bath for 2 h, followed by two washes with 0.06% bleach (v/v) in 10% Hanks' Balanced Salt Solution (13.7 mM NaCl 0.54 mM KCl, 25 uM Na2HPO4, 130 uM CaCl2 100 um MgSO4 and 420 um NaHCO3,), hereafter referred to as Hanks' solution, for 5 min in order to remove any residual bacteria or fungi. Immediately following washing, the embryos were examined, and healthy embryos were separated from dead or unfertilized eggs and moved into fresh Hanks'. Chemical exposures: Zebrafish embryos were exposed in 96-well plates. Between 6- and 8-hours post fertilization (hpf), healthy embryos (with chorions) were transferred, one embryo per well, into 96 well (0.5 mL) microtiter plates (Cell Culture-Treated, Flat-Bottom Microplate 96 well [Corning Costar, Kennebunk, ME; Cat 09-761-145]) filled with 200 uL of Hanks' solution. A random number generator was used to assign the order in which the rows of embryos were plated in 96 well plates each week. After plating, the embryos were dosed with 0.8 uL of the chemical dosing solution then immediately sealed with AlumaSeal II (Excel Scientific Inc, Victorville, CA) to prevent volatilization of the chemicals, and then placed in a leakproof secondary container. These containers were placed in an incubator maintained on a 14:10 h light: dark cycle at 26C for rearing. On 5 dpf, live larvae were gently moved out of the plate with test chemicals and into a new 96 well mesh plate (Millipore Corp., Bedford, MA) with just the Hanks' solution. Once within the mesh well plate, the animals were rinsed with 400 uL of fresh Hanks' three times, and then the plates were covered with a non-adhesive material (Microseal A, BioRad, Hercules, CA), plate lid added, and then plate sides wrapped in Parafilm (PM992, Bermis Company, Neenah, WI), and returned to the incubator. […]

Compound	AC50	outcome
O=S(=O)(O)C(F)(F)C(F)(F)C(F)(F)C(F)(F)C(F)(F)C(F)(F)C(F)(F)F	63.4 µM (active)	–
O=C(O)C(F)(F)C(F)(F)C(F)(F)C(F)(F)C(F)(F)C(F)(F)C(F)(F)C(F)(F)Cl	–	inactive
FC(F)(Br)C(F)(F)C(F)(F)C(F)(F)C(F)(F)C(F)(F)Br	–	inactive
Cc1ccc(S(=O)(=O)OCC(F)(F)C(F)(F)C(F)(F)C(F)(F)C(F)(F)C(F)F)cc1	–	inactive
OCC(F)(F)C(F)(F)C(F)(F)C(F)(F)C(F)(F)C(F)F	–	inactive
O=C(O)C(F)(F)C(F)(F)F	–	inactive
C=C(C)C(=O)OCCC(F)(F)C(F)(F)C(F)(F)C(F)(F)C(F)(C(F)(F)F)C(F)(F)F	–	inactive
CC(C)(C)C(=O)CC(=O)C(F)(F)C(F)(F)C(F)(F)F	–	inactive
FC(F)(F)C(F)(F)C(F)(F)C(F)(F)C(F)(F)C(F)(F)C(F)(F)C(F)(F)CCS	–	inactive
O=C(O)C(F)(F)C(F)(F)C(F)(F)F	–	inactive
O=C(O)C(F)(F)C(F)(F)C(F)F	–	inactive
O=S(=O)(OCCOC(F)(F)F)C(F)(F)F	–	inactive
FC(F)(F)C(F)(F)C(F)(F)C(F)(F)C(F)(F)C(F)(F)C(F)(F)C(F)(F)F	–	inactive
FC(F)(F)C(F)(F)C(F)(F)C(F)(F)C(F)(F)C(F)(F)CCS	–	inactive
O=C(Cl)C(F)(F)C(F)(F)C(F)(F)C(F)(F)C(F)(F)C(F)(F)C(F)(F)C(F)(F)F	–	inactive
O=C(O)C(F)(OC(F)(F)C(F)(OC(F)(F)C(F)(OC(F)(F)C(F)(F)C(F)(F)F)C(F)(F)F)C(F)(F)F)C(F)(F)F (stereo not given)	–	inactive
OCC(F)(F)C(F)(F)C(F)(F)C(F)F	–	inactive
OCC(F)(F)C(F)(F)C(F)(F)F	–	inactive
CCO[Si](CCC(F)(F)C(F)(F)C(F)(F)C(F)(F)C(F)(F)C(F)(F)F)(OCC)OCC	–	inactive
C=C(C)C(=O)OCC(F)(F)C(F)(F)C(F)(F)C(F)(F)C(F)(F)C(F)(F)C(F)(F)F	–	inactive

Compound	AC50	outcome
OCCCC(F)(F)C(F)(F)C(F)(F)C(F)(F)C(F)(F)C(F)(F)C(F)(F)F	–	inactive
C=CC(=O)OCC(F)(F)C(F)(F)C(F)(F)C(F)(F)C(F)(F)C(F)(F)C(F)(F)F	–	inactive
FC(F)(F)C(F)(F)C(F)(F)C(F)(F)C(F)(F)C(F)(F)C(F)(F)I	–	inactive
N=C(N)C(F)(F)C(F)(F)C(F)(F)C(F)(F)C(F)(F)C(F)(F)C(F)(F)F	–	inactive
FC(F)(F)C(F)(F)C(F)(F)C(F)(F)CCI	–	inactive
O=C(O)C=C(C(F)(F)F)C(F)(F)F	–	inactive
FC(F)(F)C(F)(F)CNCC(F)(F)C(F)(F)F	–	inactive
CCCCCCCCC(F)(F)C(F)(F)C(F)(F)C(F)(F)C(F)(F)C(F)(F)F	–	inactive
C=CC(F)(F)C(F)(F)C(F)(F)C(F)(F)C(F)(F)C(F)(F)C(F)(F)C(F)(F)F	–	inactive
O=C(O)C(F)(F)C(F)(F)OC(F)(F)F	–	inactive
FC(F)(F)C(F)(F)C(F)(F)C(F)(F)C(F)(F)C(F)(F)C(F)(F)Br	–	inactive
NC(=O)C(F)(F)C(F)(F)C(F)(F)C(F)(F)F	–	inactive
FC(F)(F)C(F)(F)C(F)(F)CI	–	inactive
O=C(O)C(F)(F)C(F)(F)C(F)(F)C(F)(F)C(F)(F)C(F)(F)C(F)(F)C(F)(F)C(F)(F)C(F)(F)C(F)(F)C(F)(F)F	–	inactive
FC(F)(F)C(F)(F)C(F)(F)C(F)(F)C(F)(F)C(F)(F)CC1CO1 (stereo not given)	–	inactive
OCCCC(F)(F)C(F)(F)C(F)(F)F	–	inactive
FC(F)(I)C(F)(F)C(F)(F)C(F)(F)I	–	inactive
O=P(O)(O)OCCC(F)(F)C(F)(F)C(F)(F)C(F)(F)C(F)(F)C(F)(F)F	–	inactive
FC(F)(F)C(F)(F)C(F)(F)N(C(F)(F)C(F)(F)C(F)(F)F)C(F)(F)C(F)(F)C(F)(F)F	–	inactive
O=C(O)C(F)(OC(F)(F)C(F)(OC(F)(F)C(F)(F)C(F)(F)F)C(F)(F)F)C(F)(F)F (stereo not given)	–	inactive

— PubChem BioAssay (EPA / NIEHS)
